Here are results for five compounds from PubChem BioAssay.

Inconclusive results are not listed. Active and inactive are the calls of the source.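 The calls were made as follows, unless noted: active = inhibition over a set limit, the all-compound mean plus 3 SD, in both replicate runs; inconclusive = over that limit in just one replicate run; inactive = at or under that limit in both runs.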

What is called viability is a read-out of living cells in per cent, often relative to untreated cells. One may read the inhibition as the drop in the measured response relative to a control, in per cent.

A short description of assay [1]: Her2 expression decrease, cell viability multiplex – SKBR3 breast tumor cells, AlphaScreen, ATP viability, primary screen (AID 461;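 active = Her2 level under about 52% in both replicate screens, with viability over 70% of control, limit read from the data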;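 as to Her2 level: lower value means less Her2 protein in the cells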;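 as to viability: percent of carrier control wells set as 100% viability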). To be noted: SKBR3 Her2 protein level, 18-24 h, measured here: SKBR3 viability, ATP luminescence, at 10 µM. For orientation: Bead proximity is the source of the signal in Alpha formats.
Assay [2] deals with Receptor tyrosine-protein kinase erbB-2 (Homo sapiens) (UniProt P04626). The description is as above. The conditions noted are these: 18-24 h, at 10 µM, stronger effect = lower value.
Assay [3] is described as follows: reduced viability of SK-BR-3 breast cancer cells – cell-based, 24 h, human, pilot screen (AID 572;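 active = viability at or below 10% of carrier control in both of two separate runs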;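 also: compound exposure lasted between 18 and 24 h rather than exactly 24 h; 100% = carrier-treated control wells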). To be noted: SK-BR-3 viability, CellTiter-Glo luminescence, at 10 µM, stronger effect = lower value. (In general: ATP-based viability assays read luminescence as a measure of living cells.)
Assay [4] can be described thus: HUVEC growth inhibition – cell-based, human, primary screen (AID 575;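 active = viability at or below 30% in both replicate assays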;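 also: 100% = median of untreated cell wells with 0.1% DMSO on each plate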). The conditions noted are these: HUVEC proliferation, CellTiter-Glo luminescence, 72 h; at 10 µM; stronger effect = lower value.
Assay [5] in a line: H69AR cell proliferation blockers – human, duplicate replicates, primary screen (AID 580;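 active = viability at or under a set limit in both replicates, limit being median viability minus 3 SD, cut at about 48% in these data, passing the limit was not always enough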;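 also: 100% = mean luminescence of untreated wells and 0% = no signal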). To be noted: H69AR lung tumor cells viability, ATP luminescence, 72 h; at 10 µM; stronger effect = lower value.
Assay [6] in a line: MRP1 drug-resistance reversers in H69AR cells – cell-based, doxorubicin co-treatment, pilot screen (AID 601;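 active = viability loss from added drug above about 55%, and viability with drug at most 40%, in both replicates, limit read from the data, passing the limit was not always enough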). To be noted: CellTiter-Glo, 72 h, at 10 µM; for differential viability (reversal): stronger effect = higher value.
A short description of assay [7]: yeast transport mutant growth inhibition pilot in 384-well plates, post-Golgi transport modulator project (AID 636; in the data active = inhibition above about 31%). The conditions noted are these: absorbance 615 nm, about 18 h, stronger effect = higher value.
A short description of assay [8]: growth suppression of yeast trafficking mutant, preliminary HTS, modulators of trafficking downstream of Golgi apparatus project, 1536-format plate, OD 615 nm (AID 637; in the data active = inhibition above about 30%). The conditions noted are these: yeast transport mutant growth, absorbance 615 nm, 18 h; stronger effect = higher value.
Assay [9] in a line: S. cerevisiae growth inhibition in permissive medium (OD615), pilot counter-assay for S. cerevisiae lifespan shortening project, permissive growth control (AID 705;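 active = growth inhibition above 25% in both replicates, a cutoff set 3 SD above the mean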). The conditions noted are these: OD615, 24 h, at 10 µM, stronger effect = higher value.
Assay [10] is described as follows: S. cerevisiae growth inhibition in restrictive medium, OD615, pilot screen, restrictive growth control, yeast lifespan reduction project (AID 706;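 active = growth inhibition above a set limit, 3 SD over mean compound inhibition, in both replicates, cut at about 43% in these data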;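 also: modified DeaD lifespan yeast strain shifted to restrictive glucose medium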). To be noted: OD615, 48 h, at 10 µM, stronger effect = higher value.
Assay [11] can be described thus: doxorubicin toxicity protection in MRP-1 cells – H69AR cells, CellTiter-Glo, duplicate, MRP-1 activator project, pilot screen (AID 807;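 active = viability increase at or above a cutoff of the median across tested compounds plus 3 SD, cut at about 8.5% in these data, passing the limit was not always enough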;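 also: compound pretreatment 18-22 h then 72 h combined with doxorubicin; 0% = doxorubicin alone and 100% = vehicle without doxorubicin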). To be noted: H69AR viability with doxorubicin, CellTiter-Glo luminescence; at 10 µM; stronger effect = higher value.
The nature of assay [12]: viability of HCT116 without oncogenic beta-catenin – human colon tumor cells, pilot screen (AID 823;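 active = cell viability at or below a set limit in both duplicate runs, the limit being the all-compound median minus 4 SD, cut at about 23% in these data, passing the limit was not always enough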;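 also: 0% = wells killed by 20 µM Hyamine and 100% = untreated DMSO cell wells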). The conditions noted are these: HCT116 beta-catenin knockout viability, CellTiter-Glo, 60 h; at 10 µM; stronger effect = lower value.
The nature of assay [13]: viability of PTEN-null HCT116 cells – cell-based, HCT116 clonal line, CellTiter-Glo, pilot screen (AID 824;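 active = viability at or below 27.92% in each of two runs, the all-compound median minus 4 SD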;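 also: 0% = 20 µM Hyamine control and 100% = vehicle cell control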). To be noted: HCT116 PTEN-deleted viability, 60 h, at 10 µM, stronger effect = lower value.
Assay [14] can be described thus: RAM pathway blockade in budding yeast – dse1pr::URA3 reporter, 5-FOA selection, pilot screen (AID 869).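 Also: 0% = DMSO wells with no growth and 100% = 10 µM 1-NA-PP1 with full growth; RAM network block rescues cells from 5-FOA so hits raise OD615 growth.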 To be noted: S. cerevisiae dse1pr::URA3 5-FOA growth, OD615, 2 d; at 10 µM; stronger effect = higher value; strain carries analog-sensitive mutant Cbk1 kinase.
A short description of assay [15]: RAM signaling pathway blockade in yeast – S. cerevisiae, Pdr1DBD-CYC8 efflux-inhibited sensitized strain, primary screen (AID 1298;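 active = RAM network inhibition above 8.4% in each of two replicates, 3 SD over the compound average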;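 also: 0% = DMSO untreated cells without growth and 100% = 10 µM 1-NA-PP1 full growth; higher means more yeast growth rescued from 5-FOA killing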). To be noted: S. cerevisiae cbk1-as DSE1-URA3 strain, 5-FOA growth OD615, 2 d; at 50 µM; stronger effect = higher value.
The mark [16] stands for this setting: H69AR cells + 2 uM doxorubicin, measured here: viability with 2 uM doxorubicin, stronger effect = lower value.
Where [17] appears, read: H69AR cells, compound alone cytotoxicity.

Chain of Receptor tyrosine-protein kinase erbB-2 (Homo sapiens) (P04626 whole entry, looked up): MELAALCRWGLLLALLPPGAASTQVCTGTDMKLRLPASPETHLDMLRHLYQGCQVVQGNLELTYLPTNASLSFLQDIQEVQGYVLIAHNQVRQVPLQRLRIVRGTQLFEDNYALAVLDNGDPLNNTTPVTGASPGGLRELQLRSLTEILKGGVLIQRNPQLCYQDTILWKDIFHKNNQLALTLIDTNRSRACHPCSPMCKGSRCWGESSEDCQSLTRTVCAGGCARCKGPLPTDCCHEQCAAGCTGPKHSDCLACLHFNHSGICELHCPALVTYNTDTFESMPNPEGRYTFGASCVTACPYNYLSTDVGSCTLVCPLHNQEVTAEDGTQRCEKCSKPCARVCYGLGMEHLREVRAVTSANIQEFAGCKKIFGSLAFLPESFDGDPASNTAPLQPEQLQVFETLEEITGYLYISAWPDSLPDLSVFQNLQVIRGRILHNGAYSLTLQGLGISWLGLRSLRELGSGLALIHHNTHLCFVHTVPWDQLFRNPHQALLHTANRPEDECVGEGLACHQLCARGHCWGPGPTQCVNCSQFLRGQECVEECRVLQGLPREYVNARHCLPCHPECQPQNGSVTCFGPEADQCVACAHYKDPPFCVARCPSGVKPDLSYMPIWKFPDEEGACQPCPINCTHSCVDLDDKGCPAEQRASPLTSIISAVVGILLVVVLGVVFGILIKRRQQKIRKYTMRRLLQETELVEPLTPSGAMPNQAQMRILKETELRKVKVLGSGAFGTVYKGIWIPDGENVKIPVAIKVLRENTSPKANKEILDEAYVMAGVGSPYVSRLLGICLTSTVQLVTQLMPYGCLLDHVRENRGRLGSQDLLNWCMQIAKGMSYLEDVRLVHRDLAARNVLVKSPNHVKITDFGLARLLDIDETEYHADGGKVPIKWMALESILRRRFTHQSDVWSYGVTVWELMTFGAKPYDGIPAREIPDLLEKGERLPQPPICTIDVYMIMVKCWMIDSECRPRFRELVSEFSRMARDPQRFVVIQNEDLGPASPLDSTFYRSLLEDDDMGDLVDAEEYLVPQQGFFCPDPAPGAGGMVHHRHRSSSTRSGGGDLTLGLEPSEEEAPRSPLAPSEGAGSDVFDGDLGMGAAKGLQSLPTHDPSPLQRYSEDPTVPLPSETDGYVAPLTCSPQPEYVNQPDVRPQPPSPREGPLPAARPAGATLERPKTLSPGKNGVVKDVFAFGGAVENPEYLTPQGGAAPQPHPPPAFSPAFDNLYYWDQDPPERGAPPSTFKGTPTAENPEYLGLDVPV

Consider `Cn1c(=O)c2c(nc(SCCCC#N)n2Cc2c(F)cccc2Cl)n(C)c1=O`, for which the viability is 102% in [1]; 102% (inactive) in [3]; 91.8% (inactive) in assay [4]; 77.3% (inactive) in [5]; 15.9% in assay [6] (setting [16]); 77.3% in [6] (setting [17]). Moreover, the viability is 89.2% (inactive) in assay [12] and 86.1% (inactive) in assay [13]. Moreover, the Her2 level in [2] is 108% (inactive). The differential viability (reversal) in [6] (H69AR cells + 2 uM doxorubicin) is 61.3% (active). The results for the inhibition in assay [7], in [8] and in assay [14] were -1.33% (inactive), 1.17% (inactive) and 3.15% (inactive), respectively. Further, the growth inhibition in [9] is -13.5% (inactive); in assay [10], 5.36% (inactive). In [11], the viability increase is -4.16% (inactive). In addition, the RAM network inhibition in assay [15] is 4.98% (inactive).
On to `Cc1ccc(-c2noc(CN3C(C)CCCC3C)n2)cc1` (stereo not given), for which the viability was 93.5% in assay [1]; 93.5% (inactive) in assay [3]; 114% (inactive) in assay [4]; 89.3% (inactive) in assay [5]; 83.7% in [6] (setting [16]); 89.3% in assay [6] (setting [17]). Also, the values for the viability in assay [12] and in assay [13] were 98.8% (inactive) and 95.9% (inactive), respectively. In addition, the Her2 level in assay [2] was 100% (inactive). Moreover, in assay [6] (H69AR cells + 2 uM doxorubicin), the differential viability (reversal) is 5.67% (inactive). Moreover, the results for the inhibition in assay [7], in [8] and in assay [14] were -3.73% (inactive), 2.33% (inactive) and 0.67% (inactive), respectively. Further, the growth inhibition was -3.56% (inactive) in assay [9] and 4.79% (inactive) in assay [10]. Besides, the viability increase in assay [11] was 3.23% (inactive). Besides, the RAM network inhibition in [15] was 4.84% (inactive).
In the case of `CC1Cc2nc(SCC(=O)Nc3ccc4c(c3)OCO4)n(-c3ccc(F)cc3)c(=O)c2S1` (stereo not given), the viability in assay [1] was 90.5%; in assay [3] it was 90.5% (inactive); in [4], 79.2% (inactive); in [5], 89.2% (inactive); in assay [6] (setting [16]) it was 87.1%; in assay [6] (setting [17]), 89.2%. Also, the viability in assay [12] was 93.6% (inactive); in assay [13] it was 86.7% (inactive). For the same compound, the Her2 level in assay [2] was 98% (inactive). The differential viability (reversal) in assay [6] (H69AR cells + 2 uM doxorubicin) is 2.12% (inactive). Moreover, the inhibition in assay [7] is -5.87% (inactive); in assay [8], 9.33% (inactive); in assay [14], 2% (inactive). For the same compound, the growth inhibition in assay [9] was -7.17% (inactive); in assay [10], 5.03% (inactive). Further, the viability increase in [11] is -2.53% (inactive). The RAM network inhibition in assay [15] was 6.73% (inactive).
For the compound `CCCCCCn1c(SCC(=O)OC)nc2c1c(=O)[nH]c(=O)n2C`, the viability is 100% in assay [1]; 100% (inactive) in assay [3]; 81.1% (inactive) in [4]; 70.9% (inactive) in [5]; 70.6% in [6] (setting [16]); 70.9% in assay [6] (setting [17]). Besides, the viability in assay [12] is 98.6% (inactive); in [13], 103% (inactive). Further, the Her2 level in assay [2] is 90% (inactive). The differential viability (reversal) in [6] (H69AR cells + 2 uM doxorubicin) was 0.365% (inactive). Besides, the inhibition in assay [7] is -4.8% (inactive); in [8] it was 1.33% (inactive); in [14], 0.08% (inactive). The growth inhibition in assay [9] is -12.9% (inactive); in [10] it was 9.17% (inactive). In addition, the viability increase in assay [11] was -1.89% (inactive). Moreover, in assay [15], the RAM network inhibition was 2.66% (inactive).
In the case of `CCOC(=O)N1CCN(C(=O)CSc2nnc(COc3ccccc3)o2)CC1`, the viability was 92.5% in assay [1]; 92.5% (inactive) in [3]; 95.2% (inactive) in assay [4]; 97.2% (inactive) in [5]; 88.2% in assay [6] (setting [16]); 97.2% in assay [6] (setting [17]). In addition, the figures for the viability in assay [12] and in assay [13] were 99.4% (inactive) and 100% (inactive), respectively. Also, the Her2 level in assay [2] was 89.5% (inactive). The differential viability (reversal) in assay [6] (H69AR cells + 2 uM doxorubicin) is 9.01% (inactive). Besides, the inhibition was 2.67% (inactive) in assay [7], -7.21% (inactive) in assay [8] and -0.34% (inactive) in [14]. Further, the figures for the growth inhibition in [9] and in [10] were -8.08% (inactive) and 1.67% (inactive), respectively. For the same compound, the viability increase in [11] is 1.41% (inactive). The RAM network inhibition in [15] was 7.1% (inactive).
